HSP90 refold inh – blocks HSP90-mediated luciferase refolding in reticulocyte lysate | inhibition, % at 5.6 µM | hit rate 0.91% among 290,000 | Rabbit reticulocyte lysate, luciferase refolding luminescence, 3 h;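 active = inhibition above the screen-wide mean plus 3 SD, computed separately per campaign, cut at about 16% in these data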;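 also: 0% = DMSO wells and 100% = 60 µM geldanamycin wells; inhibitors lower the luminescence because luciferase stays unfolded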
EBV LMP1 NFkB – Epstein-Barr LMP1 NF-kappaB reporter inhibition | inhibition, % at 12.5 µM | hit rate 0.69% among 350,000 | AID 504558 | LMP1-induced NF-kappaB luciferase reporter cells, luminescence; in the data active = inhibition above about 41%;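 also: 0% = neutral control wells and 100% = reference inhibitor control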
TWEAK Fn14 block – TWEAK-Fn14 signaling inhibition; TWEAK-stimulated Fn14 reporter cells, luciferase luminescence, 8 h; inhibition, % at 10 µM; hit rate 2% among 360,000; AID 1159606; in the data active = inhibition above about 50%
TROY NFkB inh – inhibitors of TROY-dependent NF-kB signaling; Q293 LMP1-TROYcd NF-kB luciferase reporter, 4 h; inhibition, % at 10 µM; hit rate 0.98% among 360,000;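 active = compounds whose plate-normalised and pattern-corrected inhibition of the luciferase reporter signal at the single screening dose is 50% or more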
HSF-1 act – increases HSF-1 driven luciferase reporter signal. NIH3T3-HGL HSF-1 luciferase reporter, MG132, 8 h; 100% = twice DMSO control signal. activation, % at 9 µM. hit rate 1.7% among 300,000. AID 504408;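 active = mean replicate activation of at least 50% with a set share of replicates each reaching 50%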;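 also: 0% = median of the neutral control wells and 100% = twice that signal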
HSF1 inhib – HSF1 inhibition; NIH3T3-HGL HSE-luciferase, MG132-induced, luminescence 8 h; active compounds read low; activity change, negative = inhibition, % at 7.5 µM (by protocol); hit rate 0.77% among 300,000;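 active = more than half of replicate wells show activity change below -50%, luminescence cut by over half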;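 also: luciferase reports HSF-1 transcriptional activity via heat shock element; 0% = median of DMSO wells and -100% = zero luminescence signal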
Active calls of the source: *. Most compounds without a hit are left out; they make up all but 4.7% or so of the library.

Screening COc1cccc(C(O)c2ncc(-c3ccccc3Cl)[nH]2)c1 (stereo not given) returned TWEAK Fn14 block -30 and TROY NFkB inh -32.
O=C(NCCCCc1ccccc1)c1cccc(NC(=O)C2CCC2)c1 was read as EBV LMP1 NFkB 6, TWEAK Fn14 block 101* and TROY NFkB inh -6.
Cc1nc(=S)c2c([nH]1)-c1ccccc1CC21CCCCC1 was read as HSP90 refold inh -1, EBV LMP1 NFkB 20, TWEAK Fn14 block 75*, TROY NFkB inh -5, HSF-1 act -8 and HSF1 inhib -8.
For Cc1ccc(S(=O)(=O)N(C)c2ccc(C)c([N+](=O)[O-])c2)cc1 the results were HSP90 refold inh 3, EBV LMP1 NFkB 1, TWEAK Fn14 block -13, TROY NFkB inh 3, HSF-1 act 70* and HSF1 inhib 30.
For CC(=O)c1ccc(Nc2nc(-c3sc(C)nc3C)cs2)cc1 the results were EBV LMP1 NFkB 10, TWEAK Fn14 block 56* and TROY NFkB inh 17.
For CN(C)CCCN=Cc1c(-c2ccccc2)[nH]n(-c2nc3ccccc3s2)c1=O the results were HSP90 refold inh 2, EBV LMP1 NFkB -14, TWEAK Fn14 block 62*, TROY NFkB inh 10, HSF-1 act -24 and HSF1 inhib -23.
CCOC(=O)N(C)c1c(CC)nc2c(OCc3ccccc3OC)cccn12 was read as TWEAK Fn14 block 1 and TROY NFkB inh -3.
For NNc1nc2ccccc2c(=O)n1Cc1ccccc1 the results were HSP90 refold inh 7, EBV LMP1 NFkB -9, TWEAK Fn14 block 74*, TROY NFkB inh -53, HSF-1 act 22 and HSF1 inhib 9.
For Cc1cccn2cc(-c3ccc(F)cc3)nc12 the results were HSP90 refold inh 7, EBV LMP1 NFkB -22, TWEAK Fn14 block 46, TROY NFkB inh -36, HSF-1 act 47 and HSF1 inhib 32.
CCN(CC)C(=O)CSc1nc2c(sc(=S)n2CC)c(=O)n1-c1ccccc1 was read as HSP90 refold inh 5, EBV LMP1 NFkB 8, TWEAK Fn14 block 1, TROY NFkB inh -32, HSF-1 act 4 and HSF1 inhib 9.
`Cc1ccc(Cl)cc1-c1cc(C(=O)Nc2ccc(F)cc2)[nH]n1` gave TWEAK Fn14 block 14 and TROY NFkB inh 43.
For CC(=O)Oc1ccc(-c2nc3ccccc3c(=O)o2)cc1 the results were HSP90 refold inh 3, EBV LMP1 NFkB -3, TWEAK Fn14 block 6, TROY NFkB inh -28, HSF-1 act 8 and HSF1 inhib -7.
Screening CC(C)Oc1ccc(CN=C(N)N=C(N)N)cc1Cl returned HSP90 refold inh -8, EBV LMP1 NFkB 9, TWEAK Fn14 block 3, TROY NFkB inh -4, HSF-1 act 55* and HSF1 inhib 6.

Compound activity from PubChem.
